In PubChem BioAssay (Tox21):
Inconclusive results are not listed. A call without a number means that no potency is given here. Unmarked numbers belong to inactive results. Activity calls are given as the source filed them. Calls come from the whole dose curve; as a rule, active = well fitted curve in the direction sought with a large enough effect in the repeat runs; inconclusive = weak or mixed curves; inactive = no such curve, though single readings can be large; an effect the other way counts as inactive or inconclusive.

The compounds below were run against Nuclear receptor subfamily 1 group I member 2 (Rattus norvegicus) (UniProt Q9R1A7) (assay: Rat pregnane X receptor (rPXR) activation by small molecules, qHTS assay (AID 1346983; note: nearly all actives have a fitted effect of over 20% in size)). Conditions: rPXR luciferase reporter cells, One-Glo luminescence, 24 h; max activation: active compounds read high.
Sequence of Nuclear receptor subfamily 1 group I member 2 (Rattus norvegicus) (Q9R1A7 whole entry, looked up): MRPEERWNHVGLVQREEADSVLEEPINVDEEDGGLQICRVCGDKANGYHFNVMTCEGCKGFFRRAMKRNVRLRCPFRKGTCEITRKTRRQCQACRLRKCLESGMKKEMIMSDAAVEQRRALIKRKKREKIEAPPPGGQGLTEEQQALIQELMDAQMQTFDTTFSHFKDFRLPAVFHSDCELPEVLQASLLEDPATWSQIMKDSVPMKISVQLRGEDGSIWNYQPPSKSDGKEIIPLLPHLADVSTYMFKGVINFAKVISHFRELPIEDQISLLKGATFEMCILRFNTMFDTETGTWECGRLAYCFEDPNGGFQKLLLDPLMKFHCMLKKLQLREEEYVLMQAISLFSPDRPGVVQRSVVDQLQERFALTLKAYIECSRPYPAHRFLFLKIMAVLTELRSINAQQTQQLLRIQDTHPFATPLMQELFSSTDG
Procedure, shortened: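 Cell-based rPXR activation assay: rPXR cells, 2,000 per well, rested 5hr at 37 C, then exposed to compounds in DMSO for 24 hr at 37 C. Luciferase activity read by One-Glo luminescence after 30 min at room temperature.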

SMILES	max activation [%]
NCCNC(=O)c1ccc(Cl)cn1	-1.85
CC1CCN(CCCC(=O)c2ccc(F)cc2)CC1	-4.88
OCCN1C[C@H](O)[C@@H](O)[C@H](O)[C@H]1CO	-2.71
NC(=O)CCCCC1CCSS1 (stereo not drawn)	-4.58
COc1cc(O)cc(O)c1	-1.94
Nc1nc2c(ncn2CCC(CO)CO)c(=O)[nH]1	3.6
NS(=O)(=O)c1cc2c(cc1C(F)(F)F)NC(Cc1ccccc1)NS2(=O)=O (stereo not drawn)	-1.57
CCN(CC)C(=O)c1ccc(O)c(OC)c1	-5.72
Nc1cc(C(Cl)=C(Cl)Cl)c(S(N)(=O)=O)cc1S(N)(=O)=O	-3.29
NC(=O)c1ncn([C@@H]2O[C@H](CO)[C@@H](O)[C@H]2O)c1N	0.984
NS(=O)(=O)c1cc2c(cc1Cl)NC(CSCc1ccccc1)=NS2(=O)=O	-1.07

These compounds were tested against Nuclear receptor subfamily 1 group I member 2 (Homo sapiens) (UniProt O75469) (assay: CYP3A4 induction through human pregnane X receptor (PXR) by small molecules, qHTS assay (AID 1346984; note: nearly all actives have a fitted effect of over 40% in size)). Conditions: DPX-2 HepG2 PXR, CYP3A4-luciferin luminescence, 24 h; series mostly up to 46.1 µM.
Procedure, shortened: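 Read-out is luminescence after One-Glo addition, following a 3 hr, 37C incubation with Luciferin-IPA CYP3A4 substrate (3uM final). Before that, compounds were on DPX-2 cells (HepG2 co-transfected with PXR element plus CYP3A4-promoter luciferase) for 24 hr at 37C.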

SMILES	Potency
NCCNC(=O)c1ccc(Cl)cn1	inactive
CC1CCN(CCCC(=O)c2ccc(F)cc2)CC1	inactive
OCCN1C[C@H](O)[C@@H](O)[C@H](O)[C@H]1CO	inactive
NC(=O)CCCCC1CCSS1 (stereo not drawn)	inactive
COc1cc(O)cc(O)c1	inactive
Nc1nc2c(ncn2CCC(CO)CO)c(=O)[nH]1	inactive
NS(=O)(=O)c1cc2c(cc1C(F)(F)F)NC(Cc1ccccc1)NS2(=O)=O (stereo not drawn)	inactive
CCN(CC)C(=O)c1ccc(O)c(OC)c1	inactive
Nc1cc(C(Cl)=C(Cl)Cl)c(S(N)(=O)=O)cc1S(N)(=O)=O	inactive
NC(=O)c1ncn([C@@H]2O[C@H](CO)[C@@H](O)[C@H]2O)c1N	inactive
NS(=O)(=O)c1cc2c(cc1Cl)NC(CSCc1ccccc1)=NS2(=O)=O	inactive

What follows are compounds tested against Nuclear receptor subfamily 1 group I member 2 (Homo sapiens) (UniProt O75469) (assay: Human pregnane X receptor (PXR) activation by small molecules, qHTS assay (AID 1346985; note: nearly all actives have a fitted effect of over 40% in size)). Conditions: DPX-2 HepG2 CYP3A4-luciferase, 24 h; series mostly up to 38.3 µM.
Procedure, shortened: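 DPX-2 cells (HepG2 co-transfected with a PXR response element and a CYP3A4-promoter luciferase construct) were seeded at 2,000 per well, rested 5 hr at 37C, then exposed to DMSO-dissolved compounds for 24 hr. Activation was read as luciferase luminescence.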

SMILES	Potency
NCCNC(=O)c1ccc(Cl)cn1	inactive
CC1CCN(CCCC(=O)c2ccc(F)cc2)CC1	inactive
OCCN1C[C@H](O)[C@@H](O)[C@H](O)[C@H]1CO	inactive
NC(=O)CCCCC1CCSS1 (stereo not drawn)	inactive
COc1cc(O)cc(O)c1	inactive
Nc1nc2c(ncn2CCC(CO)CO)c(=O)[nH]1	inactive
NS(=O)(=O)c1cc2c(cc1C(F)(F)F)NC(Cc1ccccc1)NS2(=O)=O (stereo not drawn)	inactive
CCN(CC)C(=O)c1ccc(O)c(OC)c1	inactive
Nc1cc(C(Cl)=C(Cl)Cl)c(S(N)(=O)=O)cc1S(N)(=O)=O	inactive
NC(=O)c1ncn([C@@H]2O[C@H](CO)[C@@H](O)[C@H]2O)c1N	inactive
NS(=O)(=O)c1cc2c(cc1Cl)NC(CSCc1ccccc1)=NS2(=O)=O	inactive
